From PubChem BioAssay (NCATS)
Results filed as inconclusive are left out. The source made the active and inactive calls. Unless noted, calls come from the whole dose curve; as a rule, active = well fitted inhibition curve with a large enough effect; inconclusive = small, poorly fitted or top-dose-only effect; inactive = flat fitted curve, though single readings scatter.

What was measured:
[1] = qHTS for identification of novel therapeutic agents for treatment of microphthalmiaassociated transcription factor (MiT) renal cell carcinoma (RCC) (AID 1963991); details: CellTiter-Glo, 48 h, stronger effect = lower value
Method in brief: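 Three TFE3-fusion RCC cell lines (UOK109, UOK124, UOK145), 500 cells/well, were exposed to the 1912-compound MIPE 4.0 library for 48 hours at 37 C. Viability was read by CellTiter-Glo luminescence, normalised to DMSO (100%) and empty wells (0%), with 11-concentration curve fits.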

7G8 = assay: qHTS profiling for inhibitors of Plasmodium falciparum proliferation (AID 504749); note: nearly all actives have a fitted effect of over 60% in size; note: potency is the fitted concentration of half-maximal effect;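 for activity, negative = inhibition: 0% = DMSO vehicle and full inhibition = artemisinin control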; details: P. falciparum in erythrocytes, SYBR Green DNA, 72 h; series mostly up to 28.7 µM
Method in brief: (§1)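 SYBR Green fluorescence (ex 485 nm, em 535 nm) reports parasite DNA after 72 h compound exposure of infected red cells at 0.3% parasitemia, 2.5% hematocrit; signal normalized to 0.29 uM artemisinin and vehicle wells.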

AS120 = assay: as above; details: P. falciparum in erythrocytes, SYBR Green DNA, 72 h; series mostly up to 28.7 µM
Method in brief: as §1

[2] = as above; details: P. falciparum in erythrocytes, SYBR Green DNA, 72 h
Method in brief: as §1

3D7 = assay: as above; details: P. falciparum in erythrocytes, SYBR Green DNA, 72 h; series mostly up to 28.7 µM
Method in brief: as §1

AA1029 = assay: as above; details: P. falciparum in erythrocytes, SYBR Green DNA, 72 h; series mostly up to 28.7 µM
Method in brief: as §1

ATS189 = assay: as above; details: P. falciparum in erythrocytes, SYBR Green DNA, 72 h; series mostly up to 28.7 µM
Method in brief: as §1

C2A = assay: as above; details: P. falciparum in erythrocytes, SYBR Green DNA, 72 h; series mostly up to 28.7 µM
Method in brief: as §1

[3] = qHTS drug screen for cell cycle checkpoint inhibitors in PARPi-resistant BRCA-mutant ovarian cancer cell lines. (AID 1963452; calls by dose curve); details: PEO1/OlaR viability, CellTiter-Glo luminescence, 96 h, stronger effect = lower value
Method in brief: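 PEO1, PEO4 and PEO1/OlaR ovarian cancer cells, 600 per well, exposed 96 h at 37C to a dilution series. Viability read by CellTiter-Glo luminescence, normalized to DMSO and empty wells; activity summarized as Z-AUC.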

ATS95 = assay: qHTS profiling for inhibitors of Plasmodium falciparum proliferation (AID 504749); note: nearly all actives have a fitted effect of over 60% in size; note: potency is the fitted concentration of half-maximal effect;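 for activity, negative = inhibition: 0% = DMSO vehicle and full inhibition = artemisinin control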; details: P. falciparum in erythrocytes, SYBR Green DNA, 72 h; series mostly up to 28.7 µM
Method in brief: as §1

[4] = TFE3-RCC UOK109 viability, measured here: UOK109 Z-AUC
[5] = TFE3-RCC viability, measured here: UOK124 Z-AUC
[6] = TFE3-RCC viability, measured here: UOK145 Z-AUC
[7] = measured here: PEO1 parental Z-AUC
[8] = at 28.7 µM (top of the series), parasite line A
[9] = at 28.7 µM (top of the series), parasite line B

O=C(O)CCc1ccc(NCc2cccc(Oc3ccccc3)c2)cc1
0.0253: z-score [1, 6]
0.226: z-score [1, 4]
0.797: z-score [1, 5]

Cc1cc2c(C(C)C)c(O)c(O)c(C=O)c2c(O)c1-c1c(C)cc2c(C(C)C)c(O)c(O)c(C=O)c2c1O
active: Potency (7G8) 8.91 µM | Potency (AS120) 8.91 µM

O=c1n(CCCN2CCN(c3cccc(Cl)c3)CC2)nc2ccccn12
-0.148: z-score [1, 4]
inactive: activity, negative = inhibition ([2]; at 12.8 µM (top of the series), parasite line A) -5.98% | Potency (3D7) | Potency (7G8) | Potency (AA1029) | Potency (AS120) | Potency (ATS189) | Potency (C2A)
0.322: z-score [1, 5]
1.01: z-score [1, 6]

Cc1[nH]c(=O)c(C#N)cc1-c1ccncc1
-0.611: Z-AUC [3, 7]
-0.635: Z-AUC ([3]; measured here: PEO4 Z-AUC)
inactive: Z-AUC [3] -0.809 | activity, negative = inhibition [2, 8] -21.8% | activity, negative = inhibition [2, 9] -1.27% | Potency (3D7) | Potency (7G8) | Potency (AA1029) | Potency (AS120) | Potency (ATS189) | Potency (ATS95) | Potency (C2A)

NNCCc1ccccc1
0.364: Z-AUC [3, 7]
inactive: Z-AUC [3] 0.52 | activity, negative = inhibition ([2]; at 12.8 µM (top of the series), parasite line B) -6.84% | Potency (AA1029) | Potency (ATS189) | Potency (ATS95) | Potency (C2A)
0.249: Z-AUC ([3]; measured here: PEO4 Z-AUC)

CCOC(=O)C1=C[C@]2(CC)CCCN3CCc4c(n1c1ccccc41)[C@@H]32
active: Potency (7G8) 5.01 µM | Potency (AA1029) 10 µM | Potency (AS120) 8.91 µM | Potency (ATS95) 12.6 µM

Nc1nc2ccc(OC(F)(F)F)cc2s1
-0.387: Z-AUC [3, 7]
inactive: Z-AUC [3] -0.346 | Potency (3D7) | Potency (7G8) | Potency (AA1029) | Potency (AS120) | Potency (ATS95) | Potency (C2A)
0.245: Z-AUC ([3]; measured here: PEO4 Z-AUC)

Cc1ccccc1C(OCCN(C)C)c1ccccc1 (configuration not stated)
inactive: activity, negative = inhibition [2, 8] -3.11% | activity, negative = inhibition [2, 9] 5.42% | Potency (3D7)
active: Potency (ATS95) 8.91 µM

CCOc1cc(C=C2C(=O)N(c3ccccc3)N=C2C)cc(Cl)c1OCC(=O)OC
0.66: z-score [1, 4]
0.267: z-score [1, 6]
0.208: z-score [1, 5]

NS(=O)(=O)c1cc2c(cc1Cl)NC=NS2(=O)=O
inactive: Z-AUC [3] 0.885 | activity, negative = inhibition [2, 8] 7.83% | activity, negative = inhibition [2, 9] 11% | Potency (3D7) | Potency (7G8) | Potency (AA1029) | Potency (AS120) | Potency (ATS189) | Potency (ATS95) | Potency (C2A)
0.779: Z-AUC ([3]; measured here: PEO4 Z-AUC)
1.02: Z-AUC [3, 7]

Cn1cnc([N+](=O)[O-])c1Sc1ncnc2nc[nH]c12
-1.41: Z-AUC ([3]; measured here: PEO4 Z-AUC)
-1.27: Z-AUC [3, 7]
inactive: Z-AUC [3] -0.621 | Potency (3D7) | Potency (AA1029) | Potency (AS120) | Potency (ATS95)

Cc1ccccc1C(C(=O)NC1CCCC1)N(C(=O)Cn1cnc2ccccc21)c1cccc(F)c1 (configuration not stated)
0.839: z-score [1, 5]
0.51: z-score [1, 4]
0.533: z-score [1, 6]

CC(=O)Oc1ccccc1C(=O)O
inactive: Z-AUC [3] 0.925 | activity, negative = inhibition [2, 8] 3.3% | activity, negative = inhibition [2, 9] 6.15% | Potency (3D7) | Potency (7G8) | Potency (AA1029) | Potency (AS120) | Potency (ATS189) | Potency (ATS95) | Potency (C2A)
0.885: Z-AUC [3, 7]
1.16: Z-AUC ([3]; measured here: PEO4 Z-AUC)

NCCCC(N)(C(=O)O)C(F)F (configuration not stated)
1.05: Z-AUC ([3]; measured here: PEO4 Z-AUC)
inactive: Z-AUC [3] 0.209 | activity, negative = inhibition [2, 8] 2.98% | activity, negative = inhibition [2, 9] 4.55% | Potency (3D7) | Potency (7G8) | Potency (AA1029) | Potency (AS120) | Potency (ATS189) | Potency (ATS95) | Potency (C2A)
0.253: Z-AUC [3, 7]

CC(C)NCC(O)COc1ccc(COCCOC(C)C)cc1 (configuration not stated)
inactive: activity, negative = inhibition [2, 8] 1.04% | activity, negative = inhibition [2, 9] 5.04% | Potency (3D7) | Potency (7G8) | Potency (AA1029) | Potency (AS120) | Potency (ATS189) | Potency (ATS95) | Potency (C2A)

O=NN(CCCl)C(=O)NCCCl
inactive: Z-AUC [3] 0.732 | activity, negative = inhibition [2, 8] -1.48% | activity, negative = inhibition [2, 9] 4.82% | Potency (3D7) | Potency (7G8) | Potency (AA1029) | Potency (AS120) | Potency (ATS189) | Potency (ATS95) | Potency (C2A)
0.83: Z-AUC [3, 7]
0.781: Z-AUC ([3]; measured here: PEO4 Z-AUC)

CN1CCN(CCCN2c3ccccc3Sc3ccc(C(F)(F)F)cc32)CC1
active: Potency ([2]; parasite line A) 2.24 µM | Potency ([2]; parasite line B) 2 µM | Potency (7G8) 7.94 µM | Potency (AA1029) 3.16 µM | Potency (AS120) 3.16 µM | Potency (ATS189) 3.98 µM | Potency (ATS95) 12.6 µM | Potency (C2A) 7.94 µM

Cc1cn[nH]c1
inactive: activity, negative = inhibition [2, 8] 7.67% | activity, negative = inhibition [2, 9] 14.9% | Potency (3D7) | Potency (7G8) | Potency (AA1029) | Potency (AS120) | Potency (ATS189) | Potency (ATS95) | Potency (C2A)

CCCc1nc2c(C)cc(-c3nc4ccccc4n3C)cc2n1Cc1ccc(-c2ccccc2C(=O)O)cc1
inactive: Z-AUC [3] 0.748 | activity, negative = inhibition [2, 8] -11.3%
active: Potency ([2]; parasite line B) 1.78 µM | Potency (3D7) 8.91 µM | Potency (7G8) 0.316 µM | Potency (AS120) 1.41 µM | Potency (ATS189) 0.794 µM | Potency (ATS95) 3.98 µM
1.08: Z-AUC [3, 7]
0.729: Z-AUC ([3]; measured here: PEO4 Z-AUC)

CCCc1nn(C)c2c(=O)[nH]c(-c3cc(S(=O)(=O)N4CCN(C)CC4)ccc3OCC)nc12
1.2: Z-AUC [3, 7]
active: Potency (7G8) 11.2 µM
inactive: Z-AUC [3] 1.57 | activity, negative = inhibition [2, 8] 8.82% | activity, negative = inhibition [2, 9] 0.131% | Potency (3D7) | Potency (AA1029) | Potency (AS120) | Potency (ATS189) | Potency (ATS95) | Potency (C2A)
0.991: Z-AUC ([3]; measured here: PEO4 Z-AUC)

CCOC(=O)N1CCC(=C2c3ccc(Cl)cc3CCc3cccnc32)CC1
active: Potency ([2]; parasite line A) 12.6 µM | Potency (7G8) 2.24 µM | Potency (AS120) 1.78 µM
inactive: activity, negative = inhibition [2, 9] -13.3% | Potency (ATS189) | Potency (C2A)
